For some of these results: Results with a measured potency or affinity are listed apart.

This note sets out measurements from ChEMBL document CHEMBL3988442, “University of Dundee, Small-Polar-MMV Screening Library” (2021).

Common to all, as to set-up: scale not given: direction of the effect not stated beside the values
Test [1] concerns the target Protein translocase subunit SecA (Escherichia coli (strain K12)) (UniProt P10408). Briefly: Assay to Identify E. coli SecA ATPase Inhibitors. It is filed as functional. The conditions noted are these: 30 µM.
Test [2] deals with T1, Ubiquitin-activating enzyme e1, putative (Leishmania donovani (strain BPK282A1)) (UniProt E9BSI1).
T1 sequence (whole entry): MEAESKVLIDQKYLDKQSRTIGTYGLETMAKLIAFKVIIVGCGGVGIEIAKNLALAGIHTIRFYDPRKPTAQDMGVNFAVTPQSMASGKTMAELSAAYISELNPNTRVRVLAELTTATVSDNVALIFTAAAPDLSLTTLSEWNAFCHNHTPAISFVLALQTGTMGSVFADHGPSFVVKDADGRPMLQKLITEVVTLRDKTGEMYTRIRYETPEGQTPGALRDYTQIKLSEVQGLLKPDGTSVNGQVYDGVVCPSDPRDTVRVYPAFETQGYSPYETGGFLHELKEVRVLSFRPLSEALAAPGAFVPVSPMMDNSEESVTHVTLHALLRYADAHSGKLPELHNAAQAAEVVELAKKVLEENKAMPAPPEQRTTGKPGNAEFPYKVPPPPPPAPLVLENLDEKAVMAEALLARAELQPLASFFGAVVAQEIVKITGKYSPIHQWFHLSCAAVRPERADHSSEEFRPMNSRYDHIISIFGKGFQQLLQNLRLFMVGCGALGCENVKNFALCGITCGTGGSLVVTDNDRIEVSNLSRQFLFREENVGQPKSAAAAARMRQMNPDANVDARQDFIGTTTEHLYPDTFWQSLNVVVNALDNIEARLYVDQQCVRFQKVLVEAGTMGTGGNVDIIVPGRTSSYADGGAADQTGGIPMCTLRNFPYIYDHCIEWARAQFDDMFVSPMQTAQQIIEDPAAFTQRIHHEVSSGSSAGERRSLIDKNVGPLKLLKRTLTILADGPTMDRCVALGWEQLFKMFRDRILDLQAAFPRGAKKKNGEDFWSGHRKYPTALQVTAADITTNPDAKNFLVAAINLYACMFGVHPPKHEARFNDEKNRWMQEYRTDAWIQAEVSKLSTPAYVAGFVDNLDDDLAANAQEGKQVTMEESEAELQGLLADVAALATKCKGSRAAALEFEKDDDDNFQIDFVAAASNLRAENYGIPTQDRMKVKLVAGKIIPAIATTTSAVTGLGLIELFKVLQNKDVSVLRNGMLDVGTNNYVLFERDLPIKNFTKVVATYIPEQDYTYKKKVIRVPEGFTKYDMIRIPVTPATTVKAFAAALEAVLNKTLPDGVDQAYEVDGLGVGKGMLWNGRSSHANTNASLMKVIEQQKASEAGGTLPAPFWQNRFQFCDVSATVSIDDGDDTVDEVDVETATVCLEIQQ
Briefly: Leishmania donovani Ubiquitin Activating Enzyme (LdE1). It is filed as functional. The conditions noted are these: 30 µM.

Test [3] deals with AMP-activated protein kinase, AMPK (Homo sapiens) (UniProt P54646+O43741+P54619+Q9UGJ0+Q9Y478+Q13131+Q9UGI9). Briefly: AMP-dependent Kinase enzyme assay. An in vitro enzyme assay that detects ADP turnover that is directly proportional to AMPK activity. This uses naive AMPK that is activated during the assay with MK-8722. It is filed as functional. The conditions noted are these: 30 µM.

Test [4] deals with Sialic acid-binding Ig-like lectin 9 (Homo sapiens) (UniProt Q9Y336). The test is described as follows: Hs-Siglec9 ALPHAscreen SOP 20170721. The settings on record: 10 µM. (Alpha assays give light when donor and acceptor beads are brought close together.)
Chain of Sialic acid-binding Ig-like lectin 9 (Homo sapiens) (Q9Y336 whole entry): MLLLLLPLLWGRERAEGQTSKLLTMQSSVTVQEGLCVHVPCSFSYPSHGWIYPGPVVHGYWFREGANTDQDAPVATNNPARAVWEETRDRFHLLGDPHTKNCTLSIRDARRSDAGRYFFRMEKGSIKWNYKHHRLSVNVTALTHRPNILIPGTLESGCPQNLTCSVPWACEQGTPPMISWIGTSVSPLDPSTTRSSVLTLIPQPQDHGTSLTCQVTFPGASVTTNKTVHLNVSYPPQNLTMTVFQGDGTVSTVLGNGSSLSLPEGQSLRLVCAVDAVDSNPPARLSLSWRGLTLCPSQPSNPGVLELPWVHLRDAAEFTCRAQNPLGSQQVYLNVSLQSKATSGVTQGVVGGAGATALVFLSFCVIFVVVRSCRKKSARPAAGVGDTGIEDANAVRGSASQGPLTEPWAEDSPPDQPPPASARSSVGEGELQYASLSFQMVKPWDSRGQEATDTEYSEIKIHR
Another test concerns Trypanosoma cruzi. Briefly: Trypanosoma cruzi phosphomannomutase and mannose-1-phosphate guanylyltransferase assay. The settings on record: 10 µM. In kind it is functional.
In test [5] the target is T2, Arginase-2, mitochondrial (Homo sapiens) (UniProt P78540).
T2 sequence (whole entry): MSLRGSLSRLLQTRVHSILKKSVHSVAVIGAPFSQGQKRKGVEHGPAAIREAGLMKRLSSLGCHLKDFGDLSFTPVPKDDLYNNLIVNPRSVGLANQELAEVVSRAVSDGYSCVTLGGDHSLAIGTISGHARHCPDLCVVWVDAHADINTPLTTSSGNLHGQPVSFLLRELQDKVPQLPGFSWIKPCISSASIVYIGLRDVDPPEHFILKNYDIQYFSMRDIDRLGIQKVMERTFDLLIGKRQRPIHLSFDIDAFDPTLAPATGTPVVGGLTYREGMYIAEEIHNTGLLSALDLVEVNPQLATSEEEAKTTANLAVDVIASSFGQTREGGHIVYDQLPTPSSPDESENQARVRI
The test is described as follows: in vitro enzyme assay to detect the production of urea directly proportional to the activity of Arginase II. Also: in the data most compounds retested in dose-response had high values. In kind it is functional. The settings on record: 33.3 µM.

For test [6], the target named is T3, Proteasome subunit beta (Trypanosoma cruzi) (UniProt O96673).
T3 sequence (whole entry): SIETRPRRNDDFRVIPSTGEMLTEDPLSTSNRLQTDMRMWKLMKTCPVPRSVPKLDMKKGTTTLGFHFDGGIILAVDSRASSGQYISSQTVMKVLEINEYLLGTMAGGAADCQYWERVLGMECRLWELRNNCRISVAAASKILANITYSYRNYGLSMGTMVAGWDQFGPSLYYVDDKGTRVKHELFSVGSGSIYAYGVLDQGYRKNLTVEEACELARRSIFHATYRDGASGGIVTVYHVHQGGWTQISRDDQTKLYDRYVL
Briefly: Trypanosoma cruzi proteasome chymotrypsin-like activity (TcProtChymo) assay. Also: in the data most compounds retested in dose-response had high values. In kind it is functional. The settings on record: 9.37 µM.

The species entered for the next test is Homo sapiens. Briefly: To identify inhibition of the IFN signalling (Jak-Stat) pathway via expression of an eGFP reporter gene under the control of an IFN-stimulated response element (ISRE) containing MxA promoter. It is filed as functional. The settings on record: 30 µM. A general note: A reporter such as luciferase makes a cellular process visible.
Test [7] concerns the target T4, Tyrosyl-tRNA synthetase, putative (Trypanosoma cruzi (strain CL Brener)) (UniProt Q4DSP6).
T4 sequence (whole entry): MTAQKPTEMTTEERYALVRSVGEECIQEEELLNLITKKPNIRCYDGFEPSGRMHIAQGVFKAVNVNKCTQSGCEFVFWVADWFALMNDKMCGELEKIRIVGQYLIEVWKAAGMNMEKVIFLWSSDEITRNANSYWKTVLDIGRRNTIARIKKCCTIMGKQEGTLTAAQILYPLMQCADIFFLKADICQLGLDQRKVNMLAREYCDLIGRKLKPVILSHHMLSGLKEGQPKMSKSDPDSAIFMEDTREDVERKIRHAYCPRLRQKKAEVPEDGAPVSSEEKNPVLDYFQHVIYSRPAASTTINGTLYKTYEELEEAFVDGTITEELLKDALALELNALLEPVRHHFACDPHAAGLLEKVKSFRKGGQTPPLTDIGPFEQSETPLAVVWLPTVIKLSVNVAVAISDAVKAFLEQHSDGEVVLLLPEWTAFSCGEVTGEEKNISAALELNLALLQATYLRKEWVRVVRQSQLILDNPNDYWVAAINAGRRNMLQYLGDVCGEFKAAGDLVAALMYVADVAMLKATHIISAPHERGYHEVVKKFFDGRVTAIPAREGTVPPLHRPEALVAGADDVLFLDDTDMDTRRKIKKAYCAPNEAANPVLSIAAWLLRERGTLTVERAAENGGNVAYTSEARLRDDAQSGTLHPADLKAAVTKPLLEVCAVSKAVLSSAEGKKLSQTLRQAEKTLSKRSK
Briefly: Trypanosoma cruzi tyrosyl tRNA synthetase (TcYRS) _High Tyrosine SOP. Also: in the data most compounds retested in dose-response had high values. It is filed as functional. The conditions noted are these: 30 µM.

The target in test [8] is T4, Tyrosyl-tRNA synthetase, putative (Trypanosoma cruzi (strain CL Brener)). Briefly: Trypanosoma cruzi tyrosyl tRNA synthetase (TcYRS) SOP. In kind it is functional. The conditions noted are these: 30 µM.
For test [9], the target named is Chromo domain-containing protein 1 (Saccharomyces cerevisiae (strain ATCC 204508 / S288c) (Baker's yeast)) (UniProt P32657). The test is described as follows: ScCHD-1 Enzyme Inhibition Assay. Also: in the data most compounds retested in dose-response had high values. The conditions noted are these: 30 µM. It is filed as functional.
Chain of Chromo domain-containing protein 1 (Saccharomyces cerevisiae (strain ATCC 204508 / S288c) (Baker's yeast)) (P32657 whole entry, the tested form may be a part): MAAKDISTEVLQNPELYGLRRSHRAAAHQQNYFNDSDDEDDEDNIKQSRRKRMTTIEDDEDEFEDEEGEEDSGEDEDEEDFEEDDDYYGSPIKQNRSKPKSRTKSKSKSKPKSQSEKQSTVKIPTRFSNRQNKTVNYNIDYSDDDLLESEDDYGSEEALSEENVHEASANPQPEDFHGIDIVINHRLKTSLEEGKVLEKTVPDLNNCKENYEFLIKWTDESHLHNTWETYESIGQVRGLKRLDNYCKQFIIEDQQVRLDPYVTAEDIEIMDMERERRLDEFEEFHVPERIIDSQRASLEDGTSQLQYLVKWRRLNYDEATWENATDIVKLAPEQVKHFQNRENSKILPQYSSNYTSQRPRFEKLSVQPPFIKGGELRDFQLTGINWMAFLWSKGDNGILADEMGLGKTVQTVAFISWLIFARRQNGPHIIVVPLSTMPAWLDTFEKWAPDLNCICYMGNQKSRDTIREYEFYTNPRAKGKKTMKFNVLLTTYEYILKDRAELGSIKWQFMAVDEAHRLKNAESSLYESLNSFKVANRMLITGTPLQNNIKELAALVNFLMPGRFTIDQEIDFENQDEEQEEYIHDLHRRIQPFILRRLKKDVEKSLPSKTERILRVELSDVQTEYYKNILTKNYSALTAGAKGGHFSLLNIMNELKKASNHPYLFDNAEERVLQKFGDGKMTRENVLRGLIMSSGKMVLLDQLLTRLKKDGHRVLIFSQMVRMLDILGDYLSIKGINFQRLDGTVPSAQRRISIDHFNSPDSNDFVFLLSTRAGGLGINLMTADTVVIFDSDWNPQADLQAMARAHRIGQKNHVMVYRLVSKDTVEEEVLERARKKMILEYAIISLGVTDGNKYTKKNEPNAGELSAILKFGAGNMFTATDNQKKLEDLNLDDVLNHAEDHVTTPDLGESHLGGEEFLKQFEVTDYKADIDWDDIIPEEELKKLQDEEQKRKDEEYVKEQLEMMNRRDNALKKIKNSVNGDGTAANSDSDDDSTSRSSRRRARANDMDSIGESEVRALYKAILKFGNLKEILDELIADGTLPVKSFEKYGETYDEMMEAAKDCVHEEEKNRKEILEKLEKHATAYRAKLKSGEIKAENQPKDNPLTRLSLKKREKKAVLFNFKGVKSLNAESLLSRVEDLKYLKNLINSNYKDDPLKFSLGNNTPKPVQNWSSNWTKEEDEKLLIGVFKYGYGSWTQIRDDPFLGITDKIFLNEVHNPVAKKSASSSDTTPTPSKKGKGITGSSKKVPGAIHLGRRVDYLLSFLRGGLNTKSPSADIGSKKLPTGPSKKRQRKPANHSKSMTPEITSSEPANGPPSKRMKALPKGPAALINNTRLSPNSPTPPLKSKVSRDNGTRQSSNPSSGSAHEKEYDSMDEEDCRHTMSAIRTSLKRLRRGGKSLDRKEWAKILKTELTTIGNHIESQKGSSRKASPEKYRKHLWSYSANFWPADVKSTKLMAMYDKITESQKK

Chain of Protein translocase subunit SecA (Escherichia coli (strain K12)) (P10408 whole entry): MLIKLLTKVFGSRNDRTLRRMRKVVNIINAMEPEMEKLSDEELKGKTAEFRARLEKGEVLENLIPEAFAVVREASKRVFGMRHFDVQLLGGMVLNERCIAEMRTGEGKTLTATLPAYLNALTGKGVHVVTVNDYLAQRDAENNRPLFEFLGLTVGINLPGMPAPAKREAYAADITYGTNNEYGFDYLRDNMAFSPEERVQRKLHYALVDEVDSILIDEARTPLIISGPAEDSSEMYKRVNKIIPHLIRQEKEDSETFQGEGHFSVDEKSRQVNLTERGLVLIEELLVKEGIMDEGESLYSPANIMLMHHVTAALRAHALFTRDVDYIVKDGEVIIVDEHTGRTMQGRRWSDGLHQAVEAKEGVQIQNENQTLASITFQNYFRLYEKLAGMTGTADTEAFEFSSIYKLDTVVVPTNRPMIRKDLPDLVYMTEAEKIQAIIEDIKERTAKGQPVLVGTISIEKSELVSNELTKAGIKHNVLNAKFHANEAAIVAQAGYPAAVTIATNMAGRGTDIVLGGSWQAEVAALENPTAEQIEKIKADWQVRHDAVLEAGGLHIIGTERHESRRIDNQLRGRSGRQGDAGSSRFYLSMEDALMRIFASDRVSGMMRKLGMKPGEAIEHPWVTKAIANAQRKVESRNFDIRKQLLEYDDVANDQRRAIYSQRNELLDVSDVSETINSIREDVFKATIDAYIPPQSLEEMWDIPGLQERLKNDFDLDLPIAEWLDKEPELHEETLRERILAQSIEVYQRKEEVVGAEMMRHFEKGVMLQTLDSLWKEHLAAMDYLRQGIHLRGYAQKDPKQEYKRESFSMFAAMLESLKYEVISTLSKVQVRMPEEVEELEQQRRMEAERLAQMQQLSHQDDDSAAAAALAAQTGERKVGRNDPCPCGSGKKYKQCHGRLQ

Regarding `CCc1nc(CN2CCCN(c3ncnc4ccccc34)CC2)no1`, the Percent Effect in test [1] was 0.435%; in [2] it was 13%; in test [3], -3.4%; in test [4], 2.9%; in the test with Trypanosoma cruzi it was 4.03%; in [5] it was -12.4%. Moreover, the Percent Effect is 18.3% in test [6]; 74.7% in the test listed under Homo sapiens; 3.23% in test [7]; 16.1% in [8]; -2.22% in test [9].
Regarding `COc1ccc(C(=O)N2CCCCC2c2nc(C)cs2)nn1` (stereo unspecified), the Percent Effect was -4.04% in test [1]; 2.6% in [2]; -3.01% in [3]; 4.77% in test [4]; 10.3% with Trypanosoma cruzi; 3.2% in test [5]. Further, the Percent Effect in [6] was -4.39%; in the test filed under Homo sapiens it was 7.94%; in [7], 5.83%; in test [8], 14.6%; in test [9], 69.5%.
Regarding `CC(C)(O)C1CCN(C(=O)Nc2nc(-c3ccccc3)ns2)CC1`, the Percent Effect in test [1] is -2.39%; in test [2], 2.7%; in test [3] it was -2.64%; in test [4], 7.48%; in the test with Trypanosoma cruzi, 2.25%; in [5], 18.6%. Also, the Percent Effect in test [6] is 18.8%; in the test listed under Homo sapiens, 55.5%; in test [7], 1.07%; in test [8] it was 3.7%; in test [9], -3.52%.
Regarding `O=C(Nc1cccc(OCc2cccc(F)c2)c1)C1COCCO1` (stereo unspecified), the Percent Effect in [1] is -6.19%; in test [2], -8%; in test [3], 0.056%; in test [4], 1.36%; with Trypanosoma cruzi, -3.41%; in test [5], -0.521%. For the same molecule, the Percent Effect is 13.2% in test [6]; 28% in the test listed under Homo sapiens; -8.2% in test [7]; -11.1% in test [8]; -6.84% in [9].
As to `CS(=O)(=O)N1Cc2nccn2CC(Cn2ncccc2=O)C1` (stereo unspecified), the Percent Effect was -1.2% in test [1]; 13.3% in [2]; 3.55% in test [3]; 5.03% in test [4]; -5.79% in the test on Trypanosoma cruzi; -26% in test [5]. The Percent Effect in test [6] is 7.18%; in the test filed under Homo sapiens it was 0.368%; in [7], 3.12%; in test [8] it was 12.5%; in [9], -4.85%.
For `CSc1ccsc1C(=O)N1CCN(CC(C)(C)O)CC1`, the Percent Effect in [1] is -4.54%; in test [2], 8.86%; in test [3] it was 0.454%; in test [4], 1.08%; with Trypanosoma cruzi it was 1.13%; in [5], -4.95%. The Percent Effect in [6] is 4.29%; in the test listed under Homo sapiens, 3.01%; in [7], 4.17%; in test [8], -25.3%; in test [9] it was -14.7%.
With `COc1ccccc1C(=O)N1CCCC1Cn1cc(C)cn1` (stereo unspecified), the Percent Effect was -3.53% in test [1]; 18.9% in [2]; -13.2% in test [3]; -6.09% in test [4]; -4.25% in the test with Trypanosoma cruzi; -2.81% in [5]. For the same molecule, the Percent Effect was 4.68% in [6]; -3.42% in the test listed under Homo sapiens; 11.3% in test [7]; 18.5% in test [8]; -4.38% in test [9].
For `CN(C)S(=O)(=O)N1CCCC1CC(=O)c1cccs1` (stereo unspecified), the Percent Effect was 2.35% in test [1]; 2.7% in test [2]; -3.98% in test [3]; 2.64% in [4]; 1.74% with Trypanosoma cruzi; 11.9% in test [5]. For the same molecule, the Percent Effect is -0.862% in test [6]; 16.6% in the test filed under Homo sapiens; -2.65% in test [7]; 4.88% in test [8]; -1.64% in test [9].
On to `CC(NCc1ccncc1)c1cc(F)ccc1N1CCN(C)CC1` (stereo unspecified), for which the Percent Effect in test [1] was -1.22%; in test [2], 5.41%; in test [3], -10.4%; in [4] it was 21%; with Trypanosoma cruzi, 6.16%; in [5], 15.6%. In addition, the Percent Effect was 5.58% in test [6]; -10.1% in the test filed under Homo sapiens; 2.15% in test [7]; 11.1% in [8]; -9.91% in [9].
On to `COc1c(CNC2CCCc3ccccc32)c(C)nn1C` (stereo unspecified), for which the Percent Effect in test [1] was -7.16%; in [2], 21.6%; in test [3], -16.2%; in test [4], 24%; in the test on Trypanosoma cruzi it was 4.79%; in test [5] it was 2.23%. The Percent Effect in test [6] is 12.4%; in the test listed under Homo sapiens it was 7.25%; in test [7], 2.15%; in test [8], 13.6%; in test [9], -5.73%.
For the molecule `Cc1cc(F)ccc1CN1CCC(O)(CN2CCCCC2)C1` (stereo unspecified), the Percent Effect in test [1] is -6.21%; in test [2], 5.33%; in test [3], -7.83%; in test [4] it was 3.56%; in the test on Trypanosoma cruzi, -1.46%; in test [5] it was -1.04%. In addition, the Percent Effect in [6] is 19.2%; in the test listed under Homo sapiens, -1.85%; in test [7], 4.92%; in test [8], 8.64%; in test [9], -4.93%.
